Drawing on PubChem BioAssay (NCATS), this text covers Potency for 20 compounds.

A short description of experiment [1]: qHTS of pediatric cancer cell lines to identify multiple opportunities for drug repurposing: Primary screen for DAOY cells (AID 1347090). Also: nearly all actives have a fitted effect of over 55% in size. Also: potency is read from the fitted curve at half-maximal effect. The conditions noted are these: DAOY medulloblastoma viability, CellTiter-Glo luminescence, 48 h; series mostly up to 46 µM. In short, it runs like this: (§1)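 Viability measured as metabolically active cells via CellTiter-Glo luminescence following 48 hours of compound exposure, 11-point dilutions in confirmatory testing. 500-1,000 cells/well plated 5 hours before dosing; controls were DMSO and 2.3 µM bortezomib.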

Experiment [2] is described as follows: qHTS of pediatric cancer cell lines to identify multiple opportunities for drug repurposing: Primary screen for SJ-GBM2 cells (AID 1347091). Also: potency is read from the fitted curve at half-maximal effect. The conditions noted are these: SJ-GBM2 viability, CellTiter-Glo luminescence, 48 h; series mostly up to 46 µM. The procedure, abridged: as §1
(In general: Quantitative high-throughput screening tests each substance at several concentrations.)

Experiment [3] is described as follows: qHTS of pediatric cancer cell lines to identify multiple opportunities for drug repurposing: Primary screen for A673 cells (AID 1347092). Also: nearly all actives have a fitted effect of over 45% in size. Also: potency is read from the fitted curve at half-maximal effect. The conditions noted are these: A673 Ewing sarcoma viability, CellTiter-Glo ATP luminescence, 48 h; series mostly up to 46 µM. In short, it runs like this:
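Luminescence from CellTiter-Glo, taken after 15 min at room temperature, served as the proxy for metabolically active cells following 48 h treatment. Both potency and efficacy were taken from curves fitted to the titration data.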

Experiment [4] can be described thus: qHTS of pediatric cancer cell lines to identify multiple opportunities for drug repurposing: Primary screen for BT-37 cells (AID 1347094). Also: potency is read from the fitted curve at half-maximal effect. The conditions noted are these: BT-37 viability, CellTiter-Glo luminescence, 48 h; series mostly up to 57.3 µM. In short, it runs like this: (§2)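 CRCs from 8- or 11-point titrations (lowest final 0.59 nM NPC, 0.78 nM MIPE). Cell viability: CellTiter-Glo after 48 h incubation, 15 min room-temperature development, luminescence imaging.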

A short description of experiment [5]: qHTS of pediatric cancer cell lines to identify multiple opportunities for drug repurposing: Primary screen for NB-EBc1 cells (AID 1347095). Also: potency is read from the fitted curve at half-maximal effect. The conditions noted are these: NB-EBc1 neuroblastoma viability, CellTiter-Glo luminescence, 48 h; series mostly up to 46 µM. The procedure, abridged:
as §2

Experiment [6] can be described thus: qHTS of pediatric cancer cell lines to identify multiple opportunities for drug repurposing: Primary screen for U-2 OS cells (AID 1347096). Also: nearly all actives have a fitted effect of over 50% in size. Also: potency is read from the fitted curve at half-maximal effect. The conditions noted are these: U-2 OS viability, CellTiter-Glo luminescence, 48 h; series mostly up to 46 µM. The procedure, abridged: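 Viability after 48 h compound treatment at 37C, 500-1,000 cells/well, read as ATP luminescence with CellTiter-Glo. Primary screens used 11-point (MIPE, 0.78 nM-46 µM) or 8-point (NPC, 0.59 nM-46 µM) final concentrations; follow-up screens used 11-point dilutions.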

A short description of experiment [7]: qHTS of pediatric cancer cell lines to identify multiple opportunities for drug repurposing: Primary screen for Saos-2 cells (AID 1347097). Also: nearly all actives have a fitted effect of over 40% in size. Also: potency is read from the fitted curve at half-maximal effect. The conditions noted are these: Saos-2 viability, CellTiter-Glo ATP luminescence, 48 h; series mostly up to 46 µM. In short, it runs like this:
as §2

Experiment [8] in a line: qHTS of pediatric cancer cell lines to identify multiple opportunities for drug repurposing: Primary screen for SK-N-SH cells (AID 1347098). Also: nearly all actives have a fitted effect of over 65% in size. Also: potency is read from the fitted curve at half-maximal effect. The conditions noted are these: SK-N-SH viability, CellTiter-Glo luminescence, 48 h; series mostly up to 57 µM. In short, it runs like this: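 Cells (500-1,000/well) rested 5 h, then received compounds for 48 h; metabolically active cells were measured by CellTiter-Glo luminescence. Final concentrations spanned up to 46 µM (MIPE, 11-point) or 0.59 nM-46 µM (NPC, 8-point) in primary screens, 11-point in follow-ups.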

A short description of experiment [9]: qHTS of pediatric cancer cell lines to identify multiple opportunities for drug repurposing: Primary screen for NB1643 cells (AID 1347099). Also: nearly all actives have a fitted effect of over 50% in size. The conditions noted are these: NB1643 neuroblastoma viability, CellTiter-Glo luminescence, 48 h; series mostly up to 46 µM. In short, it runs like this:
as §2

Experiment [10] in a line: qHTS of pediatric cancer cell lines to identify multiple opportunities for drug repurposing: Primary screen for SK-N-MC cells (AID 1347093). Also: potency is read from the fitted curve at half-maximal effect. The conditions noted are these: SK-N-MC viability, CellTiter-Glo luminescence, 48 h; series mostly up to 46 µM. In short, it runs like this:
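Metabolically active cells were quantified by ATP-dependent luminescence (CellTiter-Glo, 15 min at room temperature) following 48 h treatment. Cells had been plated at 500-1,000 per well and settled for 5 h beforehand.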

Where “and” joins values, the source holds several entries; their conditions need not be identical. Equal values may be shown once. Inconclusive results are not listed. Calls of active or inactive are those of the source. Calls follow the shape of the dose curve; as a rule, active = well fitted curve in the direction sought with a large enough effect; inconclusive = small, poorly fitted or top-dose-only effect, or another doubt; inactive = no such curve, though single readings can be large; an effect the other way counts as inactive or inconclusive.

On to `Cc1cc(C(C)(C)C)c(O)c(C)c1CC1=NCCN1`, for which the Potency result in [1], in experiment [2], in experiment [3], in experiment [4], in [5] and in [6] was “inactive” throughout. Moreover, the Potency result in experiment [7] and in experiment [8] was “inactive” in each case.

For `CC1(C)O[C@H]2CC(=O)OC[C@]23[C@H]2CC[C@@]4(C)[C@H](c5ccoc5)OC(=O)[C@H]5O[C@]54[C@]2(C)C(=O)C[C@@H]13`, the Potency entry in experiment [1], in experiment [2], in experiment [3], in [4], in experiment [5] and in [6] was “inactive” each time. Also, the Potency result in experiment [8] and in experiment [9] was “inactive” throughout.

In the case of `CCOC(=O)c1ncn2c1CN(C)C(=O)c1cc(F)ccc1-2`, the Potency result in experiment [1], in experiment [2], in [3], in experiment [4], in [5] and in experiment [6] was “inactive” throughout. In addition, in experiment [7], the Potency result was “inactive”.

Turning to `COc1ccc(CCN(C)CCCC(C#N)(c2ccc(OC)c(OC)c2)C(C)C)cc1OC` (centres undefined), the Potency entry in experiment [1], in experiment [2], in experiment [3], in experiment [10], in [4] and in [5] was “inactive” throughout. Moreover, the Potency result in experiment [6] and in [7] was “inactive” throughout.

As for `CCCNCC(O)COc1ccccc1C(=O)CCc1ccccc1` (centres undefined), the Potency entry in [1], in experiment [2], in experiment [3], in experiment [4], in [6] and in experiment [9] was “inactive” throughout. Besides, in experiment [8], the Potency was 21.7 µM (active).

As for `CN(Cc1cnc2nc(N)nc(N)c2n1)c1ccc(C(=O)N[C@@H](CCC(=O)O)C(=O)O)cc1`, the Potency in [1] was 26.6 nM (active); in [2], 47.3 nM (active) and 41.8 nM (active); in experiment [3] it was 4.2 nM (active) and 59 nM (active); in experiment [10], 3 nM (active); in experiment [4] it was 9.8 nM (active) and 48.5 nM (active); in [5] it was 106 nM (active) and 187 nM (active). For the same compound, in experiment [6], the Potency result is “inactive”.

Take `Nc1nnc(-c2cccc(Cl)c2Cl)c(N)n1`: the Potency entry in experiment [1], in experiment [2], in experiment [3], in experiment [4], in experiment [5] and in experiment [6] was “inactive” in each case. Further, the Potency entry in experiment [7] and in experiment [8] was “inactive” each time.

In the case of `NC(CO)C(=O)NNCc1ccc(O)c(O)c1O` (centres undefined), the Potency result in [1], in [2], in experiment [10], in experiment [4], in experiment [5] and in [6] was “inactive” in each case. For the same compound, in experiment [3], the Potency was 23.5 µM (active).

`CS(=O)(=O)CCNCc1ccc(-c2ccc3ncnc(Nc4ccc(OCc5cccc(F)c5)c(Cl)c4)c3c2)o1`: the Potency was 235 nM (active) in experiment [1]; 10.5 µM (active) in [2]; 74.3 nM (active) and 21.1 µM (active) in experiment [3]; 93.5 nM (active) and 11.9 µM (active) in experiment [10]; 24.3 µM (active) and 27.6 µM (active) in experiment [4]; 18700 nM (active) in [6]. For the same compound, the Potency in experiment [7] was 29600 nM (active).

As for `Nc1c2c(nc3ccccc13)CCCC2`, the Potency entry in [1], in [2], in experiment [3], in [10], in experiment [4] and in experiment [5] was “inactive” throughout. Moreover, the Potency result in experiment [6] and in experiment [7] was “inactive” each time.

`CN1CCN(C2=Nc3cc(Cl)ccc3Nc3ccccc32)CC1`: the Potency result in experiment [1], in [2], in [3], in experiment [4] and in [6] was “inactive” in each case.

For the compound `CC#C[C@]1(O)CC[C@H]2[C@@H]3CCC4=CC(=O)CCC4=C3[C@@H](c3ccc(N(C)C)cc3)C[C@@]21C`, the Potency was 469 nM (active) in experiment [1]; 1.05 µM (active) in experiment [2]; 26.6 µM (active) and 118 nM (active) in [3]; 118 nM (active) in experiment [10]; 243 nM (active) in experiment [4]; 935 nM (active) in [6]. The Potency in experiment [7] was 2640 nM (active). For the same compound, in experiment [9], the Potency entry was “inactive”.

As to `OCCN1CCN(CCCN2c3ccccc3Sc3ccc(C(F)(F)F)cc32)CC1`, the Potency result in [1] and in experiment [6] was “inactive” each time. Further, the Potency was 20.9 µM (active) in experiment [2]; 18.7 µM (active) in experiment [3]; 2090 nM (active) in experiment [10]; 13700 nM (active) in experiment [4]; 21.5 µM (active) and 19.4 µM (active) in experiment [8].

In the case of `CC[C@@]1(O)C(=O)OCc2c1cc1n(c2=O)Cc2cc3c(CN(C)C)c(O)ccc3nc2-1`, the Potency is 53.1 nM (active) and 296 nM (active) in experiment [1]; 94.4 nM (active) and 52.6 nM (active) in [2]; 26.6 nM (active) and 118 nM (active) in experiment [3]; 19.5 nM (active) and 86.3 nM (active) in experiment [4]; 47.3 nM (active) and 26.4 nM (active) in experiment [5].

For `Cc1cnc(C(=O)NCCc2ccc(S(=O)(=O)NC(=O)NC3CCCCC3)cc2)cn1`, the Potency result in experiment [1], in experiment [2], in experiment [3], in [4], in [6] and in experiment [8] was “inactive” in each case. Also, in [9], the Potency entry is “inactive”.

For the compound `Cc1ccc(-c2cc(C(F)(F)F)nn2-c2ccc(S(N)(=O)=O)cc2)cc1`, the Potency entry in [1], in [2], in experiment [3], in experiment [6], in [8] and in experiment [9] was “inactive” in each case. Further, the Potency in [7] was 16800 nM (active).

For `CN(CCOc1ccc(NS(C)(=O)=O)cc1)CCc1ccc(NS(C)(=O)=O)cc1`, the Potency entry in [2], in experiment [3], in experiment [10], in [4], in experiment [6] and in experiment [7] was “inactive” throughout. Moreover, the Potency entry in experiment [8] and in [9] was “inactive” in each case.

On to `CN1C2CCC1CC(OC(=O)C(CO)c1ccccc1)C2` (centres undefined), for which the Potency result in experiment [2], in [3], in [10], in experiment [4], in experiment [5] and in experiment [6] was “inactive” throughout. In addition, in experiment [7], the Potency entry was “inactive”.

As for `Cn1c(=O)c2c(ncn2C)n(C)c1=O`, the Potency result in experiment [2], in [3], in experiment [10], in experiment [4], in experiment [5] and in experiment [6] was “inactive” throughout. In addition, the Potency result in experiment [7], in [8] and in experiment [9] was “inactive” throughout.

`Cc1ccc(C(=O)Nc2ccc(S(=O)(=O)O)c3cc(S(=O)(=O)O)cc(S(=O)(=O)O)c23)cc1NC(=O)c1cccc(NC(=O)Nc2cccc(C(=O)Nc3cc(C(=O)Nc4ccc(S(=O)(=O)O)c5cc(S(=O)(=O)O)cc(S(=O)(=O)O)c45)ccc3C)c2)c1`: the Potency entry in [2], in experiment [3], in [10], in experiment [4], in experiment [6] and in [7] was “inactive” in each case.
